From PubChem BioAssay (NCATS)
Values without a mark were called inactive. Records with an inconclusive call do not appear. The source made the active and inactive calls. Unless noted, calls come from the whole dose curve; as a rule, active = well fitted curve in the direction sought with a large enough effect; inconclusive = small, poorly fitted or top-dose-only effect, or another doubt; inactive = no such curve, though single readings can be large; an effect the other way counts as inactive or inconclusive.

Experiments:
SKOV3 = experiment: Primary qHTS to identify gynecologic anti-cancer compounds using libraries of approved drugs and bioactive compounds (AID 1345084); conditions: Gynecologic cancer cell panel viability, ATPlite luminescence, 48 h; series mostly up to 57.5 µM; note: nearly all actives have a fitted effect of over 55% in size; note: potency is the fitted concentration of half-maximal effect
Procedure, shortened: (§1)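 Cell viability after 48 h drug treatment, ATPlite luminescence readout; five doses.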

Tov112D = experiment: as above; conditions: Gynecologic cancer cell panel viability, ATPlite luminescence, 48 h; series mostly up to 57.5 µM
Procedure, shortened: as §1

astro = experiment: Drug repurposing screens with cells derived from glioblastoma tumor samples (AID 1345199); conditions: viability, ATP luminescence, 48 h; series mostly up to 45.9 µM; note: nearly all actives have a fitted effect of over 40% in size; note: potency is the fitted concentration of half-maximal effect; for activity, negative = cell killing: % is set by controls: 0 for no effect and ±100 for the full control effect
Procedure, shortened: (§2)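 Primary testing used CD133+ neurospheres from four GBM patients, seven concentrations, 48 h exposure and ATP-based viability; confirmation added three slower-growing patient lines.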

Tov-21-G = experiment: Primary qHTS to identify gynecologic anti-cancer compounds using libraries of approved drugs and bioactive compounds (AID 1345084); conditions: Gynecologic cancer cell panel viability, ATPlite luminescence, 48 h; series mostly up to 57.5 µM; note: nearly all actives have a fitted effect of over 55% in size; note: potency is the fitted concentration of half-maximal effect
Procedure, shortened: as §1

[1] = Drug repurposing screens with cells derived from glioblastoma tumor samples (AID 1345199); conditions: GBM patient neurospheres viability, ATP luminescence, 48 h; note: nearly all actives have a fitted effect of over 40% in size; note: potency is the fitted concentration of half-maximal effect; for activity, negative = cell killing: % is set by controls: 0 for no effect and ±100 for the full control effect
Procedure, shortened: as §2

[2] = target: Nuclear receptor subfamily 1 group I member 2 (Rattus norvegicus) (UniProt Q9R1A7); experiment: qHTS assay for small molecule activators of the rat pregnane X receptor (rPXR) signaling pathway (AID 651751; call rule not given here; note: 0% is about no effect); conditions: rPXR reporter cells, luciferase (One-Glo), 24 h
Chain of Nuclear receptor subfamily 1 group I member 2 (Rattus norvegicus) (Q9R1A7 whole entry, looked up): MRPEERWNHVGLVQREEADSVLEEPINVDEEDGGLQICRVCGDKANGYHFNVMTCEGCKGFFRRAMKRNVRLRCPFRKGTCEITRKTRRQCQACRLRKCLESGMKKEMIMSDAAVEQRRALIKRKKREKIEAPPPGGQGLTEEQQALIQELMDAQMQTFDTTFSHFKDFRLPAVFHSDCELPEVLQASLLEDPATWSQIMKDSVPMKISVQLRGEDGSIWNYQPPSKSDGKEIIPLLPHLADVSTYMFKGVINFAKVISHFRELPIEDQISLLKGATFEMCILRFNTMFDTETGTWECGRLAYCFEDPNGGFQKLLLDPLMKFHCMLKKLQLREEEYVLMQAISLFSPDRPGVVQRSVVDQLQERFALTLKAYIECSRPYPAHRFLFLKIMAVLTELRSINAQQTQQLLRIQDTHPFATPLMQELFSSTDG

[3] = qHTS assay to identify inhibitors of the type 1 interferon - major histocompatibility complex class I in skeletal muscle: Counter screen cell viability and HiBit confirmation (AID 1347412); conditions: iHSKM muscle cells + IFN-b, HiBiT or CellTiter-Glo, 24 h; Potency: HiBiT; Viability, at 45.9 µM (top of the series); note: potency is the fitted concentration of half-maximal effect; nearly all actives have a fitted effect of over 60% in size
Procedure, shortened: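 HLA-B*08:01–HiBiT knock-in immortalized human myoblasts (C25cl48) stimulated with 4.0 ng/ml human IFN-beta and dosed with compound in a 12-point 1:3 titration (top final 46 uM). After 24 hrs at 37 C, HiBiT lytic luminescence or CellTiter Glo ATP read out.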

[4] = at 45.9 µM (top of the series), tumour line B
[5] = at 45.9 µM (top of the series), tumour line D
[6] = at 46 µM (top of the series), tumour line A
[7] = at 46.1 µM (top of the series), tumour line C
[8] = at 20 µM (top of the series), tumour line C
[9] = at 21.2 µM (top of the series), tumour line B
[10] = at 21.2 µM (top of the series), tumour line D
[11] = at 21.3 µM (top of the series), tumour line A

## CCC(CC)(CC(=O)Nc1cccc(/C=C/c2nc(C3CCC3)cs2)c1)C(=O)O
SKOV3
  Potency: inactive
Tov112D
  Potency: inactive
astro
  Potency: 15.8 µM (active)

## Cc1cc(C)cc(OCC2CNC(=O)O2)c1 (centres undefined)
Tov-21-G
  Potency: inactive
Tov112D
  Potency: inactive
[1]; [4]
  activity, negative = cell killing: 0.397%
[1]; [5]
  activity, negative = cell killing: -17.2%
[1]; [6]
  activity, negative = cell killing: -25.9%
[1]; [7]
  activity, negative = cell killing: 3.04%
astro
  Potency: inactive

## CCNC(=O)/C=C/c1cccc(Br)c1
SKOV3
  Potency: inactive
Tov-21-G
  Potency: inactive
[1]; [4]
  activity, negative = cell killing: -10.7%
[1]; [5]
  activity, negative = cell killing: -16%
[1]; [7]
  activity, negative = cell killing: -17.6%
astro
  Potency: inactive

## CCOC(=O)[C@@](C)(N)Cc1ccc(O)c(O)c1
Tov-21-G
  Potency: inactive
Tov112D
  Potency: inactive
[1]; [8]
  activity, negative = cell killing: -6.91%
[1]; [9]
  activity, negative = cell killing: -8.87%
[1]; [10]
  activity, negative = cell killing: -6.68%
[1]; [11]
  activity, negative = cell killing: -12.3%
astro
  Potency: inactive

## C[N+]1(CC2COC(c3ccccc3)(C3CCCCC3)O2)CCCCC1 (centres undefined)
SKOV3
  Potency: inactive
Tov-21-G
  Potency: inactive
Tov112D
  Potency: inactive
astro
  Potency: inactive

## O=C1C(O)=C(O)C(=O)C(O)=C1O
SKOV3
  Potency: inactive
Tov-21-G
  Potency: inactive
[1]; [4]
  activity, negative = cell killing: -1.83%
[1]; [5]
  activity, negative = cell killing: -8.56%
[1]; [6]
  activity, negative = cell killing: -7.89%
[1]; [7]
  activity, negative = cell killing: 12.8%
astro
  Potency: inactive

## NS(=O)(=O)c1cc(C(=O)O)cc(N2CCCC2)c1Oc1ccccc1
Tov-21-G
  Potency: inactive
Tov112D
  Potency: inactive
[1]; [8]
  activity, negative = cell killing: 0.209%
[1]; [9]
  activity, negative = cell killing: -9.72%
[1]; [10]
  activity, negative = cell killing: -3.36%
[1]; [11]
  activity, negative = cell killing: -12.4%
astro
  Potency: inactive

## O=C(CN1CCN(Cc2ccc3c(c2)OCO3)CC1)N1c2ccccc2Sc2ccccc21
Tov-21-G
  Potency: inactive
Tov112D
  Potency: inactive

## CCc1oc2ccccc2c1C(=O)c1cc(I)c(O)c(I)c1
Tov-21-G
  Potency: inactive
Tov112D
  Potency: inactive
[1]; [7]
  activity, negative = cell killing: -3.24%

## CC1(COc2ccc(CC3SC(=O)NC3=O)cc2)CCCCC1 (centres undefined)
SKOV3
  Potency: inactive
Tov-21-G
  Potency: inactive
Tov112D
  Potency: inactive
[2]
  max response: 13.5%

## CC(C)CCCC(C)N (centres undefined)
SKOV3
  Potency: inactive
Tov-21-G
  Potency: inactive
[1]; [4]
  activity, negative = cell killing: -9.11%
[1]; [5]
  activity, negative = cell killing: -4%
[1]; [6]
  activity, negative = cell killing: -26.4%
[1]; [7]
  activity, negative = cell killing: -27%
astro
  Potency: inactive

## Cc1cccc(C)c1NC(=O)CN1CCCCCC1
Tov-21-G
  Potency: inactive
Tov112D
  Potency: inactive
[1]; [4]
  activity, negative = cell killing: -3.5%
[1]; [5]
  activity, negative = cell killing: -16.9%
[1]; [7]
  activity, negative = cell killing: -16.8%
[1]; tumour line A
  Potency: 35.5 µM (active)
astro
  Potency: inactive

## CC(C)(C)NC[C@H](O)COc1cccc2c1CCCC2=O
Tov-21-G
  Potency: inactive
Tov112D
  Potency: inactive
[1]; [8]
  activity, negative = cell killing: 5.11%
[1]; [9]
  activity, negative = cell killing: -13.9%
[1]; [10]
  activity, negative = cell killing: -6.37%
[1]; [11]
  activity, negative = cell killing: -24.3%
astro
  Potency: inactive

## C#C[C@]1(OC(C)=O)CC[C@H]2[C@@H]3CCC4=C/C(=N/O)CC[C@@H]4[C@H]3CC[C@@]21CC
SKOV3
  Potency: inactive
[1]; [7]
  activity, negative = cell killing: -21.9%
[1]; tumour line A
  Potency: 8.91 µM (active)

## C[C@@]12C(=O)OC(=O)[C@]1(C)C1CCC2O1
SKOV3
  Potency: 8.91 µM (active)
Tov-21-G
  Potency: 8.91 µM (active)
Tov112D
  Potency: 14.1 µM (active)
astro
  Potency: 0.631 µM (active)

## CNCCCCOc1ccccc1Cc1ccccc1
Tov-21-G
  Potency: inactive
Tov112D
  Potency: inactive

## O=C(CCCN1CC=C(n2c(=O)[nH]c3ccccc32)CC1)c1ccc(F)cc1
Tov-21-G
  Potency: inactive
Tov112D
  Potency: inactive
[1]; [4]
  activity, negative = cell killing: -17.1%
[1]; [5]
  activity, negative = cell killing: -15%
[1]; [7]
  activity, negative = cell killing: -24.6%
[1]; tumour line A
  Potency: 10 µM (active)
astro
  Potency: inactive

## C#C[C@]1(O)CC[C@H]2[C@@H]3CCC4=Cc5oncc5C[C@]4(C)[C@H]3CC[C@@]21C
Tov-21-G
  Potency: inactive
Tov112D
  Potency: inactive
[1]; [4]
  activity, negative = cell killing: -5.62%
[1]; [5]
  activity, negative = cell killing: -8.01%
[1]; [6]
  activity, negative = cell killing: -25.3%
[1]; [7]
  activity, negative = cell killing: -28.8%
astro
  Potency: inactive

## N#C/C(=C1\SCC(c2ccccc2Cl)S1)n1ccnc1 (centres undefined)
Tov-21-G
  Potency: inactive
Tov112D
  Potency: inactive
[1]; [4]
  activity, negative = cell killing: -11.6%
[1]; [5]
  activity, negative = cell killing: -27.3%
[1]; [7]
  activity, negative = cell killing: 0.133%
[1]; tumour line A
  Potency: 10 µM (active)
astro
  Potency: inactive

## CCCCNc1ccc(C(=O)OCCOCCOCCOCCOCCOCCOCCOCCOCCOC)cc1
Tov-21-G
  Potency: inactive
Tov112D
  Potency: inactive
[1]; [8]
  activity, negative = cell killing: 19.8%
[1]; [9]
  activity, negative = cell killing: -6.92%
[1]; [10]
  activity, negative = cell killing: -6.38%
[1]; [11]
  activity, negative = cell killing: -27%
astro
  Potency: inactive

## CC(C)(C)CC(C)(C)c1ccc(O)c(-n2nc3ccccc3n2)c1
SKOV3
  Potency: inactive
Tov-21-G
  Potency: inactive
Tov112D
  Potency: inactive
astro
  Potency: inactive
[2]
  max response: 0.874%

## COc1ccccc1N1CCN(CCCCNC(=O)c2ccc(-c3ccc(C(C)=O)cc3)cc2)CC1
Tov-21-G
  Potency: inactive
Tov112D
  Potency: inactive

## CCc1cc(Cl)c(OC)c(C(=O)NC[C@@H]2CCCN2CC)c1O
SKOV3
  Potency: inactive
Tov-21-G
  Potency: inactive
Tov112D
  Potency: inactive
astro
  Potency: inactive

## O=C(O)Cc1csc(-c2ccc(Cl)cc2)n1
Tov-21-G
  Potency: inactive
Tov112D
  Potency: inactive
[1]; [4]
  activity, negative = cell killing: -6.84%
[1]; [5]
  activity, negative = cell killing: 8.21%
[1]; [6]
  activity, negative = cell killing: -20.7%
[1]; [7]
  activity, negative = cell killing: -23.2%
astro
  Potency: inactive

## CCCCNC(=O)NS(=O)(=O)c1ccc(N)cc1
Tov-21-G
  Potency: inactive
Tov112D
  Potency: inactive
[1]; [4]
  activity, negative = cell killing: -8.59%
[1]; [5]
  activity, negative = cell killing: 11%
[1]; [6]
  activity, negative = cell killing: -6.54%
[1]; [7]
  activity, negative = cell killing: -25.7%
astro
  Potency: inactive

## O=C(N/N=C/c1ccc([N+](=O)[O-])o1)c1ccc(O)cc1
SKOV3
  Potency: 14.1 µM (active)
astro
  Potency: inactive

## C[C@H]1O[C@@H](O[C@H]2CC[C@@]3(C)[C@H](CC[C@@H]4[C@@H]3C[C@@H](O)[C@]3(C)[C@@H](C5=CC(=O)OC5)CC[C@]43O)C2)C[C@H](O)[C@@H]1O[C@H]1C[C@H](O)[C@H](O[C@H]2C[C@H](O)[C@H](O[C@@H]3O[C@H](CO)[C@@H](O)[C@H](O)[C@H]3O)[C@@H](C)O2)[C@@H](C)O1
SKOV3
  Potency: 0.282 µM (active)
Tov-21-G
  Potency: 0.316 µM (active)
Tov112D
  Potency: 0.316 µM (active)
astro
  Potency: 0.316 µM (active)
[3]
  Potency: 0.198 µM (active)

## CCN1/C(=C/C=C/c2sc3ccccc3[n+]2CC)Sc2ccccc21
SKOV3
  Potency: 0.126 µM (active)
Tov-21-G
  Potency: 0.891 µM (active)
Tov112D
  Potency: 3.16 µM (active)
astro
  Potency: 11.2 µM (active)
